Counter-ions that a name gives are not always drawn. ± gives the standard deviation of the averaged measurements.

The subject of this assay is Danio rerio Tg(wt1b:EGFP) embryo, pronephros. The assay is described as follows: glomerular width (mean of left and right), fold change vs DMSO control; higher = wider glomerulus. To be noted: 25 µM; exposure: 24-48 hpf. The method in brief: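 Features are reported as fold changes against the mean of same-day DMSO-treated embryos. Before that, values more than 2 SD away from the feature mean were excluded. The embryos, dechorionated Tg(wt1b:EGFP) zebrafish, had been exposed from 24 to 48 hpf at 28.5°C to 25 μM compound in 0.5% DMSO in HEPES-buffered E3 with 0.003% PTU, and distances and angles came from 16 manually set points on maximum projections of dorsal pronephros images in Fiji.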
In turn, `CCCC(C)C1(CC)C(=O)NC(=O)NC1=O` (configuration not stated) [Pentobarbital] registered a glomerular width of 0.987 ± 0.044. Compound `CCN[C@@H](C)Cc1cccc(C(F)(F)F)c1` [Dexfenfluramine hydrochloride] returned a glomerular width of 1.04 ± 0.037. Then `C[N+]1(C)CCCC(OC(=O)C(O)(c2ccccc2)c2ccccc2)C1` (configuration not stated) [Mepenzolate bromide], with 1.01 ± 0.011; and `CC[C@@H](CO)NC(=O)[C@@H]1C=C2c3cccc4[nH]cc(c34)C[C@H]2N(C)C1` [Methylergometrine maleate], with 0.927 ± 0.056. In turn, `N[C@@H]1C[C@H]1c1ccccc1` [Tranylcypromine hydrochloride] yielded a glomerular width of 1.021 ± 0.0055.

In turn, `CCC(=O)O[C@H]1CC[C@H]2[C@@H]3CCC4=CC(=O)CC[C@]4(C)[C@H]3CC[C@]12C` [Testosterone propionate] gave a glomerular width of 1.03 ± 0.035. `CC(=O)O[C@H]1C[C@H](O[C@H]2[C@@H](O)C[C@H](O[C@H]3[C@@H](O)C[C@H](O[C@H]4CC[C@@]5(C)[C@H](CC[C@@H]6[C@@H]5C[C@@H](O)[C@]5(C)[C@@H](C7=CC(=O)OC7)CC[C@]65O)C4)O[C@@H]3C)O[C@@H]2C)O[C@H](C)[C@H]1O[C@@H]1O[C@H](CO)[C@@H](O)[C@H](O)[C@H]1O` [Lanatoside C] displayed a glomerular width of 0.929 ± 0.065. `CCCN1C[C@H](CSC)C[C@@H]2c3cccc4[nH]cc(c34)C[C@H]21` [Pergolide mesylate] had a glomerular width of 1.01 ± 0.019.

`c1ccc2nc(N3CCNCC3)ccc2c1` [Quipazine dimaleate salt] came in with a glomerular width of 1.01 ± 0.04. Then `C[C@]12CC[C@@H](O)C[C@H]1CC[C@@H]1[C@@H]2CC[C@]2(C)C(=O)CC[C@@H]12` [3-alpha-Hydroxy-5-beta-androstan-17-one], with 0.982 ± 0.066; and `CN1C[C@H](CNC(=O)OCc2ccccc2)C[C@@H]2c3cccc4c3c(cn4C)C[C@H]21` [Metergoline], with 0.9966 ± 0.0098; and `Oc1ccc2c3c1O[C@H]1[C@@H](O)CC[C@@]4(O)[C@@H](C2)N(CC2CCC2)CC[C@]314` [Nalbuphine hydrochloride], with 1 ± 0.033. Consider `C[C@]12CC[C@H]3[C@@H](CCC4=CC(=O)CC[C@@H]43)[C@@H]1CC[C@@H]2O` [Nandrolone], for which the glomerular width turned out to be 0.8978 ± 0.0049. Regarding `CNCC(O)c1ccc(O)cc1` (racemic) [(+,-)-Synephrine], the glomerular width was determined as 0.959 ± 0.015. In the case of `C[C@H](N)[C@H](O)c1ccc(O)c(O)c1` [Levonordefrin], the glomerular width turned out to be 1.04 ± 0.016.

Consider `CCC1(CC)C(=O)C=CNC1=O` [Pyrithyldione], for which the glomerular width came out at 1.034 ± 0.0093.

With `NCCCNCCSP(=O)(O)O` [Amifostine], the glomerular width is 1.04 ± 0.037.

Take `NCCc1c[nH]c2ccc(O)cc12` [Serotonin hydrochloride]: the glomerular width is 0.902 ± 0.038. The compound `COc1cccc(C2(O)CCCCC2CN(C)C)c1` (configuration not stated) [Tramadol hydrochloride] returned a glomerular width of 0.989 ± 0.021.

Turning to `C[C@@]12N[C@@H](Cc3ccccc31)c1ccccc12` [(-)-MK 801 hydrogen maleate], the glomerular width stood at 1.034 ± 0.0098. Then `CCC(C)C1O[C@]2(C=C[C@@H]1C)C[C@@H]1CC(C/C=C(\C)[C@@H](OC3C[C@H](OC)[C@@H](OC4C[C@H](OC)[C@@H](O)[C@H](C)O4)[C@H](C)O3)[C@@H](C)/C=C/C=C3\COC4[C@H](O)C(C)=CC(C(=O)O1)[C@]34O)O2` (some centres not stated) [Avermectin B1a], with 0.898 ± 0.044; and `C#C[C@]1(O)CC[C@H]2[C@@H]3CCC4=CC(=O)CCC4=C3C=C[C@@]21CC` [Gestrinone], with 1.119 ± 0.0059.

Source of the values: the supplement of paper PMC7366291.
